Each structure is given as a SMILES string. Several values for one entry are separate records, joined by “and”; a condition that tells them apart may be missing. Equal entries are not always repeated. This is part of a sample that, as a whole, favours compounds with a hit. Of some 83,000 tested, about 20% had one in any assay.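 Compound tested at a single concentration for 48 hours in 96-well plates; a percent growth value below 10 was scored as active.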 Where a structure was tested more than once in an assay, its records may differ in their call. Activity calls are given as the source filed them.

The subject of this assay is NCI/ADR-RES ovarian. Kind of assay: NCI-60 one-dose screen, 48 h (100 = growth as untreated, 0 = no growth, -100 = all killed). To be noted: 10 µM unless noted. How it is done:
Growth inhibition of the NCI/ADR-RES human […] tumor cell line is measured as a screen for anti-cancer activity. Cells are grown in 96 well plates and exposed to the test compound for 48 hours. Compounds are tested at a single concentration, which is 10^-5 M for most compounds. The reported endpoint is percent growth (GI% or GIPRCNT), where numbers from 0 - 100% represent growth inhibition, and numbers from -100% - 0 represent cell death. For example, a value of 40 represents 60% growth inhibition. A value of 0 means no net growth occurred over the course of the experiment. A value of -40 indicates 40% of cells at the beginning of the experiment died by the end of the experiment. A value of -100 means all cells are dead at the end of the experiment.
NCI-60 Human Tumor Cell Lines Screen was performed using the standard one-dose NCI protocol, which is described in more detail at https://dtp.cancer.gov/discovery_development/nci-60/default.htm.
Compounds with GIPRCNT values below 10 were considered active. Activity score was based on GIPRCNT using the following formula: […]
Score is 0 for GIPRCNT values of 100 or above, 50 for GIPRCNT values of 0, and 100 for GIPRCNT values of -100.
In the case of `Nc1ccc(P(=O)(O)O)cc1`, the growth was 93.1% (inactive) and 102% (inactive).
Next, `C/C=C(/C)C(=O)O[C@H]1CC[C@@]2(C)[C@@H]3CC[C@H]4[C@]5(O)C[C@H](O)[C@@]6(O)[C@@H](CN7C[C@@H](C)CC[C@H]7[C@@]6(C)O)[C@]5(O)C[C@@]42O[C@@]13O`: 111% (inactive); `C[C@]12CCc3sc(Nc4ccc(OC(F)(F)F)cc4)nc3C1=CC[C@@H]1[C@@H]2CC[C@]2(C)C(=O)CC[C@@H]12`: 81.6% (inactive); `CCOP(=O)(NC)OCC`: 102% (inactive).
The figure for `Cc1cc2c(cc1-c1ccnc(/C=C/C(=O)O)c1)C(C)(C)CCC2(C)C` is 87.8% (inactive).
Consider `CC1(C)C=Cc2c(ccc3c2[N+]([O-])=C2C3=C[C@@]34NC(=O)[C@]5(CCCN5C3=O)C[C@@H]4C2(C)C)O1`, for which the growth was 54.6% (inactive).
For the compound `CN1CCC2(CC1)C(C#N)C(=O)NC(=O)C2C#N` (stereo not given), the growth is 113% (inactive).
Take `ClC1OC(Cl)(Cl)C(Cl)(Cl)OC1(Cl)Cl` (stereo not given): the growth was 102% (inactive).
As for `CC[C@@H](C)C(=O)O[C@H]1[C@H](O)[C@H]2[C@@H](CN3C[C@@H](C)CC[C@H]3[C@@]2(C)O)[C@@H]2C[C@]34O[C@]5(O)[C@@H](OC(=O)[C@@](C)(O)CC)CC[C@@]3(C)[C@@H]5[C@@H](OC(C)=O)[C@@H](OC(C)=O)[C@H]4[C@@]21O`, the growth was 104% (inactive).
The figure for `CC[C@H](C)[C@H](NC(=O)c1cnccn1)C(=O)N(C)[C@H](C[C@@H](OC(C)=O)c1nc(C(=O)N[C@@H](Cc2ccccc2)C[C@H](C)C(=O)OC)cs1)C(C)C` is 14.4% (inactive); for `C=C[Se]CC(=O)/C=C/c1ccccc1` it is 87.9% (inactive).
For the compound `CC(=O)OC1CC2(O)C(CCC3(C)C(c4ccc(=O)oc4)CCC32O)C2(C)CCC(OC3OC(CO)C(O)C(O)C3O)C=C12` (stereo not given), the growth is -61.6% (active).
The figure for `Nc1c(Cl)c(Cl)nc(C(=O)O)c1Cl` is 101% (inactive); for `CN(C)C(=S)SSC(=S)N(C)C` it is 110% (inactive) and 113% (inactive).
Next, `CC1(C)S[C@H]2CC[C@H]3OC(=O)[C@@H]1N23`: 93.8% (inactive); `C[C@]12C[C@H](c3ccoc3)OC(=O)[C@H]1CC[C@@]1(C)[C@@H]2[C@H]2C=C[C@]1(O)C(=O)O2`: 106% (inactive); `O=C1CN2CCC1CC2`: 113% (inactive).
Take `N#CC(N)c1ccccc1` (stereo not given): the growth was 108% (inactive).
The figure for `O=[N+]([O-])c1ccc(OCc2ccc(S(=O)(=O)F)c(Cl)c2)c(Cl)c1` is 102% (inactive); for `C[C@]12CCc3sc(Nc4ccc(F)cc4F)nc3C1=CC[C@@H]1[C@@H]2CC[C@]2(C)C(=O)CC[C@@H]12` it is 67.6% (inactive); for `O=CC1(c2ccccc2)CCN(Cc2ccccc2)CC1` it is 101% (inactive).
Next, `CCCCCCCCCCCCCCCCCCn1cc[n+](C)c1`: 20.9% (inactive) and -7.98% (active).
Next, `CC1=C2[C@H]3OC(=O)[C@@H](C)[C@@H]3CC[C@@]2(C)C=CC1=O`: 13.8% (inactive); `CC12CCC3C4CCC(=O)C=C4CCC3C1CC1CC(=O)OC12` (stereo not given): 101% (inactive); `[N-]=[N+]=CC(=O)CCC(=O)C=[N+]=[N-]`: 103% (inactive).
For `O=C(O)C1C(C(=O)O)C2(Cl)C(Cl)=C(Cl)C1(Cl)C2(Cl)Cl` (stereo not given), the growth was 111% (inactive) and 106% (inactive).
Next, `NC(=O)c1c(Br)c(Br)c(Br)c(Br)c1C(=O)O` (tested in a mixture with another compound): 103% (inactive) and 100% (inactive).
Next, `COc1ccc2c(c1)c(-c1nc(-c3c[nH]c4ncccc34)cs1)cn2CCCCN1CCOCC1`: 63.3% (inactive).
The figure for `O=C(CCCN1CCC2(CC1)C(=O)NCN2c1ccccc1)c1ccc(F)cc1` is 101% (inactive) and 65.8% (inactive); for `CC(=O)c1cccc(S(=O)(=O)F)c1` it is 96.9% (inactive); for `CCOP(=O)(OCC)C(=O)N(CC)CC` it is 102% (inactive).
Turning to `O=S(OO)c1cc(Cl)c(O)c(Cl)c1` (stereo not given), the growth was 101% (inactive).
The figure for `CCN(CC)CCn1c(=O)n(C)c2ccccc21` is 101% (inactive).
The figure for `CC1(C)C2CCC1(CS(=O)(=O)O)C(=O)C2` (stereo not given) is 104% (inactive) and 112% (inactive); for `CNC(=O)Oc1ccc(Cl)cc1SSc1cc(Cl)ccc1OC(=O)NC` it is 81.2% (inactive).
The figure for `Oc1cc(N2CC2)c(O)cc1N1CC1` is 1.01% (active); for `CC[C@H](C)[C@H]1O[C@]2(C=C[C@@H]1C)C[C@@H]1C[C@@H](C/C=C(\C)[C@@H](O[C@H]3C[C@H](OC)[C@@H](O[C@H]4C[C@H](OC)[C@@H](NC)[C@H](C)O4)[C@H](C)O3)[C@@H](C)/C=C/C=C3\CO[C@@H]4[C@H](O)C(C)=C[C@@H](C(=O)O1)[C@]34O)O2` it is 0.588% (active); for `CCCn1cc2c3c(cccc31)[C@H]1C[C@@H](C)CN(C)[C@@H]1C2` it is 78.8% (inactive).
Regarding `O=[N+]([O-])c1ccc(CI)cc1`, the growth was 70.9% (inactive).
The figure for `COc1ccc2c(c1)c(-c1nc(-c3cn(C)c4ncccc34)cs1)cn2CCCCN1CCOCC1` is 59.6% (inactive).
